# Source: PubChem BioAssay
# Most compounds without a hit are left out; they make up all but 5.7% or so of the library.
# ssDAF-12 act = S. stercoralis DAF-12 activation, primary screen; activation, % at 6.8 µM; HEK293 ssDAF-12/GRIP1 lit1-tk-luc reporter, luminescence; % of 3 µM dafachronic acid response; 370,000 tested, 1% active;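 active = activation above the mean over all tested compounds plus 3 SD, cut at about 0.9% in these data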;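 also: 0% = DMSO-only wells and 100% = 3 µM delta7-dafachronic acid wells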
# hcDAF12 agonist = activators of H. contortus DAF-12 nuclear receptor; HEK293 hcDAF-12 lit1-tk-luc reporter, luminescence; 0% DMSO, 100% Δ7-dafachronic acid; activation, % at 6.8 µM; 370,000 tested, 1.4% active; AID 652067;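 active = activation above the mean of all tested compounds plus 3 SD, cut at about 5.5% in these data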;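 also: 100% = response to 3 µM Δ7-dafachronic acid high control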
# DAX1 inh-1 = inhibitors of DAX1 repression of SF-1 activated StAR promoter; HEK293T StAR-luciferase reporter, SF-1/DAX-1 repression relief; inhibition, % at 6.8 µM; 370,000 tested, 1.1% active;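 active = inhibition above the mean over all tested compounds plus 3 SD, cut at about 3.6% in these data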;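 also: 0% = DAX-1 cells with DMSO and 100% = cells lacking DAX-1 with DMSO; higher inhibition means more luminescence from relief of DAX-1 repression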
# DAX1 inh-2 = inhibitors of human orphan nuclear receptor DAX1 (NR0B1) | HEK293 Gal4-DAX1 luciferase reporter, luminescence | inhibition, % at 6.75 µM | P51843 | 340,000 tested, 0.99% active | AID 504766;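 active = inhibition above the mean over all tested compounds plus 3 SD, cut at about 4.2% in these data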;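 also: 0% = DAX1-transfected cells with DMSO and 100% = empty-vector control cells with DMSO; inhibition shows as a rise in luminescence from relieved DAX1 repression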
# AHR act = activators of human aryl hydrocarbon receptor | P35869 | activation, % at 5 µM | AID 2796 | 320,000 tested, 2.5% active | AHR-responsive luciferase reporter cells, luminescence; in the data active = activation above about 47%;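 also: 0% = vehicle wells and 100% = reference agonist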
# hgDAF-12 ag = agonists of H. glycines DAF-12 nuclear receptor | 370,000 tested, 1.8% active | HEK293 GAL4-hgDAF12 UAS-luciferase reporter, agonist luminescence; normalized to butyrate control | activation, % at 6.8 µM;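 active = activation above a cutoff set at the mean of all screened compounds plus 3 SD, cut at about 10% in these data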;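 also: 0% = DMSO wells and 100% = sodium butyrate wells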
# * hit, by the source's call; . = no result shown.
SMILES,ssDAF-12 act,hcDAF12 agonist,DAX1 inh-1,DAX1 inh-2,AHR act,hgDAF-12 ag
CCOC(=O)CCc1c(C)nc(SCc2ccc(C(=O)O)cc2)c(C#N)c1C,-1,-1,0,6.0*,-3,-1
CCN(CC)C(=O)c1[nH]cnc1C(=O)Nc1ccc(Cl)cc1,-1,-1,0,1,75*,0
CN(C)c1ccc(C(=S)NC2CCCCC2)cc1,0,4,4.3*,5.1*,9,13*
CN1CCc2c(sc(/N=C/c3cc(Cl)ccc3O)c2C#N)C1,0,2,1,6.8*,11,3
COc1cccc(/C=C/C(=O)Oc2ccc(C(=O)c3ccc(F)cc3)cc2)c1,-2,0,0,2,0,-2
COc1cccc(C(=O)NCCn2ccc3ccccc32)c1,-1,5,4,2,15,12*
CCCCNC(=O)C1(C)CCN1C(=O)c1oc2ccccc2c1C (configuration not stated),-1,-1,1,.,.,3
CC(=O)N1c2ccc(S(=O)(=O)N3CCCC3)cc2CC1C(=O)NCc1ccccc1F (configuration not stated),-1,1,0,0,7,-1
COc1ccc(CN(C(=O)c2cccs2)c2ccccc2)cc1,-2,1,-1,0,4,-1
COCCCn1c(=O)c2sccc2n(Cc2ccccc2)c1=O,-1,-2,0,0,-1,-1
CCSc1nnc(NC(=O)c2ccc3c(c2)OCO3)s1,0,1,2,2,26,6
Cn1c2ccccc2c2nnc(NN)nc21,0,5.7*,1,1,23,2
CC(C)(C)Sc1ccc([N+](=O)[O-])cc1C(=O)Nc1ccncc1,0,1,0,1,4,0
O=C(N/N=C/c1c[nH]c2ccccc12)c1cccc(Cl)c1,1.4*,5,0,2,52*,6
CSc1nnc(CCNS(=O)(=O)c2ccccc2Br)n1C,-1,0,0,-2,-1,4
NS(=O)(=O)c1ccc(CNC(=O)c2ccc3ccccc3n2)cc1,-1,-1,0,-1,10,1
COc1ccc(NC(=O)c2ccccn2)cc1,.,.,.,-2,2,.
[O-][n+]1ccccc1/C=C/c1ccccc1,-1,1,0,2,-6,0
Cc1ccc(NP(=O)(c2ccc(N(C)C)cc2NC(=O)c2cccs2)N2CCOCC2)cc1Cl (configuration not stated),1,5,1,2,50*,5
C(=N\Nc1nc(-c2ccccc2)cs1)/c1ccco1,0,3,1,1,110*,13*
COCc1[nH]nc2c1C(c1ccc(C)cc1)NC2=O (configuration not stated),-1,-2,2,.,.,3
COc1ccc(NC(=O)CSc2nc3c([nH]c4ccccc43)c(=O)n2C)c(OC)c1,0.9*,5,1,1,22,1
O=C(NCCOc1ccccc1)C1CCC(=O)N(CCCN2CCOCC2)C1 (configuration not stated),-1,0,1,0,4,2
CCOC(=O)[C@@]12CCCC=C1N(CCc1ccc(Cl)cc1)C(=O)[C@H]2CC(=O)N1CCOCC1,-2,-5,-3,.,.,-6
O=C(N/N=C/c1sc(N2CCCCC2)nc1-c1cccs1)C1CC1,-2,-2,-1,-2,68*,-1
SMILES,ssDAF-12 act,hcDAF12 agonist,DAX1 inh-1,DAX1 inh-2,AHR act,hgDAF-12 ag
O=C(N[C@H](C(=O)N1CCC[C@H]1C(=O)NCCc1ccccc1Cl)C1CCCCC1)c1ccc(Cl)c(Cl)c1,0,-1,1,.,.,-2
Cc1cc(C(=O)COc2cccc([N+](=O)[O-])c2)c(C)n1C1CC1,0,3,2,0,-3,13*
O=c1oc2ccccc2c(Nc2ccc3ccccc3c2)c1[N+](=O)[O-],.,.,.,1,65*,.
CCCCCCCCN1C(=O)[C@@H](CC(=O)NCCCOCCCC)C[C@@]2(C(=O)OC)C1=C[C@H](C(C)C)O[C@@H]2C1CC1,-1,0,0,.,.,-1
Cc1ccc(NC(=O)Cc2noc3ccccc23)nc1,-1,-1,1,-1,1,4
Cc1onc(-c2ccccc2)c1C(=O)NNC(=O)c1ccccc1O,-1,1,-2,2,78*,4
CC1(C)CC(=O)C2=C(C1)N=C1SCCC(=O)N1C2c1cccc([N+](=O)[O-])c1 (configuration not stated),-1,-2,-1,0,-1,-2
Cc1cc(C(=O)N/N=C/c2c(C)[nH]c3ccccc23)n[nH]1,0,4,1,-1,17,0
O=C1CC(c2ccccc2)CC(O)=C1C=Nc1ccc(Cl)cc1 (configuration not stated),-1,1,-1,2,55*,1
CN(C)CCN(C(=O)/C=C/c1cccs1)c1nc2ccc(F)cc2s1,1,2,1,-1,49*,6
NC(=O)c1cccc(-c2cc(Nc3ccc(OC(F)(F)F)cc3)ncn2)c1,-2,-3,-1,-2,-12,-5
CC(=O)Nc1ccc(N=C(C2=C(O)c3ccccc3C2=O)c2ccccc2)cc1,0,4,-1,-1,64*,2
CCN(Cc1ccccc1)c1cc2c(c3c1ccn3C)C1CCC2O1 (configuration not stated),0,0,-2,.,.,-3
CN(C)/N=C/c1ccc([N+](=O)[O-])cc1[N+](=O)[O-],0,5,0,1,59*,-1
O=C(NC1CCC1)c1ccc(C#Cc2cccc(F)c2)nc1,-1,2,0,.,.,11*
CC(=O)c1sc(NC(=O)C2COc3ccccc3O2)nc1C (configuration not stated),0,0,3,-2,0,4
O=C(Nc1ncc2c(n1)-c1ccccc1CC2)c1ccc(F)cc1,-2,-2,-1,-1,65*,-2
Cc1ccc(NC(=O)COC(=O)CCCC2=NS(=O)(=O)c3ccccc3N2)cc1C,-1,3,0,0,2,0
C/C(=N/NC(=O)CN1CCN(Cc2ccccc2Cl)CC1)c1ccncc1,-2,-1,-1,1,4,-1
COC(=O)c1ccccc1NC(=O)CS(=O)(=O)Cc1nc(-c2ccc(C)cc2)oc1C,1.1*,3,1,-1,1,-2
COc1cccc(-c2cc3nc(-c4ccccc4)cc(N4CCCC(O)C4)n3n2)c1 (configuration not stated),-2,-1,-1,-2,74*,4
COc1ccc(CN(Cc2cc3cc4c(cc3[nH]c2=O)OCO4)C(=O)NC2CCCCC2)cc1,-1,-1,0,0,9,1
COc1cc(NC(=S)Nc2ccccn2)cc(OC)c1OC,-1,0,0,1,77*,4
S=C(NN=Cc1ccccn1)N(Cc1ccccn1)Cc1ccccn1,1.0*,3,1,-4,.,5
CCOc1ccc(S(=O)(=O)NC2=NCCCCC2)cc1,-1,-1,1,-1,-1,0
COCc1cc(C)n(CC(=O)Nc2cc(C)cc(C)c2)c(=O)c1C#N,0,1,1,0,7,3
